# Sampled rows, rich in hits. Any-hit rate of the full collection: about 3.5%.
# GPR151 activ: activates the human receptor GPR151. PathHunter beta-arrestin GPR151 cells, luminescence. 650,000 tested, 1% active. activation, % at 11.2 µM; in the data active = activation above about 4.9%;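 also: 0% = median of compound wells and 100% = cells with positive control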
# MITF inh: inhibitors of human MITF. AlphaScreen MITF homodimerization, bead proximity signal. O75030. 650,000 tested, 0.91% active. AID 1259374. inhibition, % at 2.6 µM; in the data active = inhibition above about 50%;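 also: 0% = vehicle wells with protein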
# FBW7 activator: activators of human E3 ligase FBW7; AlphaScreen FBW7–phospho-cyclin E peptide binding, activator screen; 650,000 tested, 0.13% active; AID 1259310; normalized activity (activation), % at 26.1 µM; in the data active = normalized activity above about 1.9%;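 also: purified mutant Fbw7 with reduced substrate affinity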
# Target sequence (Q969H0 whole entry, looked up): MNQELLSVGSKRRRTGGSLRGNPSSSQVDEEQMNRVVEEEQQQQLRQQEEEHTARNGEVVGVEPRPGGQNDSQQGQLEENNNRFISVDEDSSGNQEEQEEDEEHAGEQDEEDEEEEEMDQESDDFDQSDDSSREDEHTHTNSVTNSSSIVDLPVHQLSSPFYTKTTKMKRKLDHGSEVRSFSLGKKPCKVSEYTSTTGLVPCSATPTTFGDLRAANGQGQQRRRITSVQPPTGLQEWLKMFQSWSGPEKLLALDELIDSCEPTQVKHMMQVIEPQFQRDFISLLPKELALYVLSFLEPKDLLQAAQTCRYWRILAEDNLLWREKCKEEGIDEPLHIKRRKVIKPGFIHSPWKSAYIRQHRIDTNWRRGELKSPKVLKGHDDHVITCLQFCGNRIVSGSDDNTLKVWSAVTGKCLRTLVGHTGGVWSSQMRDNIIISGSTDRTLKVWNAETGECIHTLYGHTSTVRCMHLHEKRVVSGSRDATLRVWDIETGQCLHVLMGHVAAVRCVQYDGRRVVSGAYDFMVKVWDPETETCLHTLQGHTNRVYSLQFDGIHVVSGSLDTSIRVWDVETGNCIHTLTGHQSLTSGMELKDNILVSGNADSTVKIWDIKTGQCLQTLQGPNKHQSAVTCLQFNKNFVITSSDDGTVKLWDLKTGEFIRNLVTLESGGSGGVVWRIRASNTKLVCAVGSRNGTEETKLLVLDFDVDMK
# TEAD-YAP inh: TEAD-YAP interaction inhibition. AID 1259422. HEK-TIYL cells, TEAD-Gal4/YAP UAS-luciferase luminescence. inhibition, % at 9.12 µM. 640,000 tested, 1.4% active; in the data active = inhibition above about 32%;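 also: 0% = median of test compound wells and 100% = reference inhibitor wells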
# An asterisk follows results filed as active; ! = not confirmed by another sample.
SMILES,GPR151 activ,MITF inh,FBW7 activator,TEAD-YAP inh
CCOC(=O)CSc1nc2c(sc(=S)n2-c2ccccc2OCC)c(=O)n1-c1ccccc1C,1,-3,0,3
Cc1c2oc3c(C)ccc(C(=O)C4CCCCO4)c3nc-2c(C(=O)C2CCCCO2)c(N)c1=O (configuration not stated),2,13,0,96*
COc1ccc(C(=O)/C=C\Nc2cccc(F)c2)cc1,-3,14,0,35*
COC(=O)c1ccccc1NC(=O)NCc1noc2ccc(C)cc12,0,6,0,16
COc1ccc(CCNSc2ccccc2[N+](=O)[O-])cc1OC,0,-2,0,1
Cc1ccc(/C=N/NC(=O)CNc2cccc(C)c2)cc1,2,5,0,38*
Cc1nc2sc(C(c3ccccc3Cl)N3CCCC3)c(O)n2n1 (configuration not stated),1,-8,0,-3
COc1ccc(OCCOc2ccc(C)cc2[N+](=O)[O-])cc1,1,11,0,-55
O=C(NCCc1c[nH]c2ccccc12)c1ccc(OCC(=O)C2CC2)cc1,1,4,0,-9
COc1cccc(N2C(=O)/C(=C/C=C/c3ccco3)C(=O)NC2=S)c1,-2,57*,1,6
O=C(Nc1nc2ccccc2s1)c1ccc(C(=O)c2ccccc2)o1,-2,-11,0,36*
Fc1ccc(CCn2c(C3COc4ccccc4O3)nc3ncc(-c4ccncc4)cc32)cc1 (configuration not stated),2,2,0,51*
COc1ccc(C2=N/C(=C/c3cc4ccccc4n3C(C)=O)C(=O)O2)cc1OC,2,-7,0,-7
COc1cccc(C2C=C(c3cccc(Br)c3)Nc3nnnn32)c1 (configuration not stated),-1,7,0,49*
O=C(CCC1(Cc2ccc(F)cc2)CCC(=O)N1)NCc1c(F)cccc1F (configuration not stated),1,-10,0,36*
Cc1ccc(C(=O)N2c3ccc(Br)cc3C3C=CCC3C2c2ccc(Br)cc2)cc1 (configuration not stated),0,13,0,5
CCC1=Nc2cc(C(=O)NCCOC)ccc2Sc2ccccc21,2,5,0,57*
O=C(c1cc(COc2ccc3ncccc3c2)on1)N1CCCC(OCc2ccccn2)C1 (configuration not stated),2,6,0,39*
CC1=C(C#N)C(=O)NC(=O)/C1=C\c1ccc(-c2ccc(C(=O)O)c(Cl)c2)o1,0,58*,0,6
CNS(=O)(=O)c1ccccc1Nc1cc(Nc2ccc3c(c2)CCC(=O)N3)ncc1C(F)(F)F,0,-5,0,93*
CCOc1ccc(NC(=O)c2cccc(OC)c2)c([N+](=O)[O-])c1,-3,22,0,32*
O=C(O)CSc1nc2ccsc2c(=O)n1Cc1ccc2c(c1)OCO2,-1,9,0,-10
CCS(=O)(=O)c1ccc2oc(=O)c(/C=C(\O)c3ccc(OC)c(OC)c3)nc2c1,0,5,0,9
CC[C@]1(O)CC2CN(CCc3c([nH]c4ccccc34)[C@@](C(=O)OC)(c3cc4c(cc3OC)N(C)[C@H]3[C@@](O)(C(=O)OC)[C@H](OC(C)=O)[C@]5(CC)C=CCN6CC[C@]43[C@@H]65)C2)C1 (some centres not stated),2,-7,0,59*
CN1C(=O)/C(=C\c2ccc(I)cc2)SC1=S,-1,-8,0,1
SMILES,GPR151 activ,MITF inh,FBW7 activator,TEAD-YAP inh
FC(F)(F)c1ccc(N/N=C/c2ccc[nH]2)nc1,1,-1,0,-39
FC(F)(F)c1ccc(Cn2cnc3c(NCc4ccccc4)nc(-c4ccc(N5CCOCC5)nc4)nc32)cc1,1,7,0,11
Nc1nonc1N=NN(Cc1ccc(Cl)cc1Cl)c1nonc1N,2,73*,0,10
Cc1cc2cc(CNS(=O)(=O)c3ccc(F)cc3)ccc2[nH]1,-1,17,1,8
COc1ccc(OC)c(NC(=O)c2cnc(N3CCN(c4ccccc4OC)CC3)c3ccccc23)c1,-1,-5,0,40*
O=C(NCCCN1CCCC1=O)c1cc(COc2ccc3ncccc3c2)on1,1,-10,0,37*
CCOc1ccccc1NS(=O)(=O)c1ccc(Br)c(OC)c1,0,-9,0,5
O=C1C(=O)N(CCc2ccccc2)c2ccc(Br)cc21,1,17,0,27
O=C(NC1CC1)c1ccc2cncc(-c3cc4ccccc4o3)c2n1,-1,2,0,50*
O=C1NC(=S)S/C1=C\c1ccc(-c2cccc(C(=O)O)c2)o1,0,70*,-1,5
COc1ccc(-c2nnc(SCC(=O)OCC(=O)Nc3ccccc3C#N)o2)cc1,1,-3,0,67*
COc1ccc(S(=O)(=O)Nc2cc3c(cc2C(C)=O)OCO3)cc1,1,11,0,38*
CSc1ccccc1C(=O)Nc1sc2c(c1C#N)CCN(C(C)=O)C2,-2,-8,0,46*
c1ccc2c(c1)CCN(c1nc3ncnc(Nc4ccc(N5CCOCC5)cc4)c3[nH]1)C2,-2,-1,0,53*
CSc1ccccc1C(=O)C1CCCN(C(=O)c2ccc(C(C)=O)cc2)C1 (configuration not stated),-1,15,0,-4
CCc1ccc(C2NC(=O)NC(C)=C2C(=O)OCc2ccc3c(c2)OCO3)cc1 (configuration not stated),-1,-3,0,55*
CCCNc1ccnc2c(-c3cccc(C(=O)O)c3)cnn12,-7,-10,0,103*
Cc1ccc(Nc2nc(-c3c(C)nc4ccccn34)cs2)c(C)c1,-1,-2,0,53*
COc1cc(/C=C2\N=C(c3ccccc3F)OC2=O)cc(Br)c1OC(C)=O,0,-15,0,6
CC(C)n1cnc2c(NC3CCN(Cc4ccccc4)CC3)nc(Nc3cnccn3)nc21,2,12,0,76*
CC(=O)N1CCc2cc(Br)cc(S(=O)(=O)N3CCCCC3)c21,1,15,0,-4
CCOc1ccccc1-n1c(SCC(=O)c2cccc([N+](=O)[O-])c2)nc2[nH]ncc2c1=O,0,10,0,-1
O=Cc1c(O)n(-c2ccc(Cl)cc2)c(=O)[nH]c1=O,0,14,2.5*,12
COc1ccc(-c2c(C#N)c(N)n3c(nc4ccccc43)c2C#N)cc1OC,1,12,0,3
COc1ccccc1N1CCN(c2nc(Nc3ccc(F)cc3)c3cnn(C)c3n2)CC1,1,-10,0,-5
N#C/C(=C\c1ccc(OCC(=O)NCC2CCCO2)cc1)C(=O)NCCc1ccccc1 (configuration not stated),0,8,2.0*,0
COc1ccc(CCn2c(=S)[nH]c3nccnc3c2=O)cc1OC,0,-1,0,40*
c1cc(Nc2cc(C3CC3)[nH]n2)cc(Nc2ccc(N3CCOCC3)cc2)n1,1,14,-1,85*
COc1ccc(C(NC(=O)c2cccnc2)c2nccn2C)cc1 (configuration not stated),0,8,0,7

# From PubChem
